From PubChem BioAssay (NCATS)
The other results are listed elsewhere or left out. Inconclusive results are not listed. The source made the active and inactive calls. Calls follow the shape of the dose curve; as a rule, active = well fitted inhibition curve with a large enough effect; inconclusive = small, poorly fitted or top-dose-only effect, or another doubt; inactive = no such curve, though single readings can be large or run the other way.

Target: DNA polymerase eta (Homo sapiens) (UniProt Q9Y253)
Sequence (Q9Y253 whole entry, looked up): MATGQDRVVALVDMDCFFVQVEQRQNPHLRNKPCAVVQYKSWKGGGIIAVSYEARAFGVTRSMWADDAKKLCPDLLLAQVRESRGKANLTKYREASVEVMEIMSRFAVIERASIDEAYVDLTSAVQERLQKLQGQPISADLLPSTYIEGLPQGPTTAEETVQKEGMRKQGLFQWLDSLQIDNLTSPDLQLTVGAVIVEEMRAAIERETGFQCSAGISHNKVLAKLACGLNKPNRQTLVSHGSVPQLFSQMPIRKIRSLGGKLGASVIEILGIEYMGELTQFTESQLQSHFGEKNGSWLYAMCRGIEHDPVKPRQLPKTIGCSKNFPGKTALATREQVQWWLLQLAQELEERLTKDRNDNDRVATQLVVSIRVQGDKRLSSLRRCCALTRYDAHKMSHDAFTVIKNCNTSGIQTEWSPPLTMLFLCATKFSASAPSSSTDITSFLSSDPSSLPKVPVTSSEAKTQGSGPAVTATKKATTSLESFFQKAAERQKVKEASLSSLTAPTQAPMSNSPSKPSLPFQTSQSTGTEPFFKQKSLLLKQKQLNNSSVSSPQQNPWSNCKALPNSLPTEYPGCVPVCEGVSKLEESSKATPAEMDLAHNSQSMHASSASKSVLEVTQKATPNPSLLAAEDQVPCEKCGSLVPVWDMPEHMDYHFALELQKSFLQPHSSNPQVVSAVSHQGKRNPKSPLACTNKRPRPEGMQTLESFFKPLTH
Test: qHTS for Inhibitors of Polymerase Eta: Confirmatory Assay for Cherry-picked Compounds (AID 720502)
Details: Pol eta primer extension, TAMRA/BHQ fluorescence, 10 min
From the text: The Y-family of DNA polymerases, such as the Polymerase Eta (Pol eta), are specifically involved in DNA repair. Pol eta copies undamaged DNA with a lower fidelity than other DNA-directed polymerases. However, it accurately replicates UV-damaged DNA. When thymine dimers are present, this polymerase inserts the complementary nucleotides in the newly synthesized DNA, thereby bypassing the lesion and suppressing the mutagenic effect of UV-induced DNA damage. […] Thus, while Pol eta's (and most likely iota's) normal function is to protect humans against the deleterious consequences of DNA damage, under certain conditions they can have deleterious effects on human health. As a consequence, small molecule inhibitors of Pol eta (identified from a high throughput replication assay) have potential therapeutic applications. A 1536-well format, fluorescence based, high-throughput screen (AID 588591) is developed in collaboration with the National Institute of Child Health & Human Development (NICHD) to screen for inhibitors of the Pol eta enzyme. This screen is used to validate the activity of the selected compounds from the primary assay against the human Pol eta. Inhibition is the desired outcome for this assay. NIH Chemical Genomics Center [NCGC] NIH Molecular Libraries Probe Centers Network [MLPCN] MLPCN Grant: MH090825 Assay Submitter (PI): Roger Woodgate, NICHD
Three microliters of reagents (buffer in column 3 and 4 as negative control while 10 nM Pol eta in columns 1, 2, and 5-48) were dispensed into a 1536-well black solid-bottom plate. Compounds (23 nL) were transferred via Kalypsys pin tool equipped with 1536-pin array. The plates were then incubated for 15 min at room temperature, and 1 uL of substrate was added to start the reaction for a final concentration of 50 nM. The substrate was made by the annealing of unlabeled oligodeoxynucleotide primer (59-[…]-39) and TAMRA-labeled reporter strand (59-[…]-6-TAMRA-39) to oligodeoxynucleotide template labeled with BHQ-2 (59-BHQ-2-[…]-39) described in detail at the Yamanaka et.al. (PLOS, 2012) reference paper. The assay plates were initially read after 0 min and again after 10 min of kinetic reaction using the PerkinElmer Viewlux reader equipped with 525 nm excitation and 598 nm emission filters.
Potency is read from the fitted curve at half-maximal effect.

Potency, active:
Cc1ccc(C(=O)O)cc1-c1ccc(/C=C2\SC(=O)N(CC(=O)Nc3ccc4c(c3)OCO4)C2=O)o1 19 µM
CC1CCN(c2ccc(S(=O)(=O)Nc3cc(C(=O)O)cc(C(=O)O)c3)cc2[N+](=O)[O-])CC1 60.1 µM
CC1=NN(c2ccc(Cl)c(C(=O)O)c2)C(=O)/C1=C/c1ccc(-c2ccccc2[N+](=O)[O-])o1 75.7 µM
ON=C1/C(=N\O)CC2(C/C1=N/O)OCCO2 30.1 µM
Cc1cc(C)cc(C(=O)NC2C(=O)N3C(C(=O)O)=C(CSc4nnc(C)s4)CSC23)c1 (stereo not given) 26.9 µM
CSc1nnc(SCc2nc3sc(C(=O)O)c(C)c3c(=O)[nH]2)s1 5.36 µM
CCc1ccc2nc3sc(C(=O)Nc4nnc(CC)s4)c(N)c3cc2c1 60.1 µM
CCOc1ccccc1/C=c1\sc2nc(-c3ccco3)nn2c1=O 60.1 µM
CCOc1cccc2c1N[C@@H](c1ccc(C(=O)O)cc1)[C@H]1CC=C[C@@H]21 7.57 µM
NC(CSC(c1ccccc1)(c1ccccc1)c1ccc(-c2ccccc2)cc1)C(=O)O (stereo not given) 75.7 µM
COc1ccc2[nH]c3c(C)c4cc[n+](C)cc4c(C)c3c2c1 9.53 µM
Cc1oc2c(C)c3oc(=O)c(CC(=O)N[C@@H](CC(C)C)C(=O)N[C@@H](Cc4ccccc4)C(=O)O)c(C)c3cc2c1C 47.8 µM
O=C1Nc2ccc([N+](=O)[O-])cc2C1=Nc1cccc(CO)c1 75.7 µM
O=C1COc2c1ccc(O)c2O 9.53 µM
Cc1cc(/C=N/Nc2ccc([N+](=O)[O-])cn2)c(C)n1-c1cccc(C(=O)O)c1 26.9 µM
CCc1nc2cccnc2n1-c1ccc(C(=O)O)cc1 10.7 µM
C=CC1=C(C(=O)O)N2C(=O)[C@@H](NC(=O)/C(=N/OCC(=O)O)c3csc(N)n3)[C@H]2SC1 3.38 µM
COCCNC(=O)Nc1ccc2nc(-c3ccco3)c(-c3ccco3)nc2c1 5.36 µM
Cc1ccc(-c2nn(-c3ccccc3)cc2/C=C2\SC(=S)N(CCCCCC(=O)O)C2=O)o1 75.7 µM
CN1CCN(CCCNC(=O)c2ccc(/C=C3\Oc4ccccc4N(Cc4ccc(Cl)cc4)C3=O)cc2)CC1 19 µM
COc1ccccc1C(=O)N/C(=C/c1ccco1)C(=O)Nc1ccc(C(=O)O)cc1 53.6 µM
COC(=O)Cc1cc(=O)n(-c2nc3ccccc3s2)[nH]1 84.9 µM
C=C(C)C(=O)O[C@H]1C/C(C)=C\C(=O)/C=C(\C)[C@H](O)[C@@H]2OC(=O)C(=C)[C@@H]21 75.7 µM
O=C(Nc1ccc(S(=O)(=O)Nc2nccs2)cc1)c1cc(-c2ccncc2)nc2ccccc12 67.5 µM
CC(=O)N(C1=C(Cl)C(=O)c2ccccc2C1=O)c1ccc(C(=O)O)cc1 26.9 µM
O=C(Cc1ccc(S(=O)(=O)N2CCCC2)s1)NC1CCCCCC1 60.1 µM
O=C(CSc1nc2ccccc2c(=O)[nH]1)Nc1nc(-c2ccc(Br)cc2)cs1 75.7 µM
O=C1NN(c2ccccc2)C(=O)/C1=C/c1ccc(-c2cccc(C(=O)O)c2)o1 30.1 µM
O=C(COC(=O)CCC(=O)c1cccs1)NCc1ccco1 75.7 µM
NC(=O)CSc1nnc(NC(=O)c2ccc(Br)o2)s1 26.9 µM
O=C(N/N=C/c1ccco1)c1ccc(C(=O)N/N=C/c2ccco2)o1 53.6 µM
N#C/C(=C\C1=C(N2CCOCC2)C(=C\c2ccccc2)/CC1)C(=O)Nc1ccccc1F 30.1 µM
CCCN1CCN(C(=O)Cn2ncc3ccccc32)CC1 75.7 µM
COc1ccc(Cl)cc1NC(=O)CCS(=O)(=O)c1ccc(Br)cc1 16.9 µM
Cc1ccc(NC(=O)c2cc(-c3ccc(C)o3)nc3ccccc23)nc1 75.7 µM
C#Cc1ccc([C@@H]2C=C(C(=O)O)O[C@H](OCCCCO)C2)cc1 84.9 µM
Cc1ccc2cc(/C=N/Nc3ccc(C(=O)O)cc3)c(Cl)nc2c1 30.1 µM
Cc1c(CC(=O)N2CCN(C(=O)C3COc4ccccc4O3)CC2)c(=O)oc2c(O)c(O)ccc12 (stereo not given) 7.57 µM
O=C(COC(=O)c1ccc(F)cc1F)Nc1ncccn1 37.9 µM
O=C(O)C(c1ccccc1)N1C(=O)/C(=C\c2ccc(-c3cccc(Cl)c3)o2)SC1=S (stereo not given) 75.7 µM
